# ± gives the standard deviation of the averaged measurements.
# Compound: CCCCN=C=S [butyl isothiocyanate]
# Experiment: control-subtracted net OSN firing rate; higher = stronger neuronal activation
# Conditions: odorant dilution (vol/vol): 1/100
# Protocol: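 Single sensillum recordings from olfactory sensory neurons. The neurons sit in the maxillary palp or antennal sensilla of D. melanogaster (wild type, mutants, or at1 empty-neuron lines expressing Or42a homologs or the A181D S307P mutant) and of four Scaptomyza species. Each odorant was given as a 1 s pulse from 20 µl loaded on filter paper at 1:100 vol/vol, diluted in mineral oil (γ-hexalactone in DMSO). Spikes were counted in a 0.5 s window starting 0.2 s after onset, background was subtracted, the count was doubled, and the mean solvent-control response was subtracted.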
row,Target,control-subtracted net OSN firing rate [spikes/s]
1,Canton-S (D. melanogaster) pb3b,2 ± 11
2,S. hsui pb1b-like,-1 ± 5.2
3,Canton-S (D. melanogaster) pb1a,8 ± 8.9
4,S. montana pb2a-like,2 ± 4.6
5,"Or67dGal4, UAS-Spal Or42a at1",18.2 ± 16
6,"Or67dGal4, UAS-Sfla A181D S307P/+ at1",29 ± 10
7,"Or67dGal4, UAS-Dmel Or42a at1",10.3 ± 7.7
8,"Or67dGal4, UAS-Sfla Or42a4/+ at1",22.6 ± 4.1
9,S. montana pb3b-like,0.333 ± 6.1
10,"Or67dGal4, UAS-Sfla Or42a4 at1",96.7 ± 25
11,S. montana pb1a-like,92.3 ± 11
12,S. hsui pb3b-like,1 ± 2.8
13,S. pallida pb1b-like,-4.33 ± 11
14,S. pallida pb2b-like,2.67 ± 9.3
15,S. hsui pb2a-like,-1 ± 6
16,"Or67dGal4, UAS-Sfla Or42a3 at1",46 ± 28
17,S. montana pb3a-like,0.667 ± 10
18,"Or67dGal4, UAS-Sfla Or42a3/+ at1",27.7 ± 5
19,Or67dGal4; UAS-A181D S301P at1,68.6 ± 33
20,S. hsui pb1a-like,7.67 ± 5.8

row,Target,control-subtracted net OSN firing rate [spikes/s]
1,S. flava pb3b-like,1.67 ± 15
2,S. flava pb2b-like,-1.33 ± 10
3,Canton-S (D. melanogaster) pb3a,2.5 ± 6.6
4,S. montana pb1b-like,-15 ± 6.8
5,S. hsui pb2b-like,3.67 ± 6.9
6,Or67dGal4; UAS-SflaOr42a4 at1,120 ± 36
7,S. hsui pb3a-like,0 ± 6.8
8,"Or67dGal4, UAS-Sfla Or42a2 at1",2.86 ± 5
9,S. flava pb1b-like,-17.7 ± 20
10,S. pallida pb3b-like,-1.67 ± 20
11,S. pallida pb1a-like,11.7 ± 10
12,S. flava pb3a-like,5.67 ± 8.2
13,S. flava pb1a-like,90.7 ± 22
14,Canton-S (D. melanogaster) pb2b,-1.71 ± 8.6
15,Canton-S (D. melanogaster) pb2a,3.43 ± 2.8
16,S. montana pb2b-like,-0.333 ± 6
17,S. flava pb2a-like,-3 ± 8.9
18,Canton-S (D. melanogaster) pb1b,-2.22 ± 8
19,S. pallida pb2a-like,5 ± 7.6
20,S. pallida pb3a-like,-3 ± 7.5

# From the supplement of paper PMC11482750
